Some test systems named below: NCI-H23 lung; NCI-H226 lung; NCI-H322M lung; HOP-62 NSCLC; NCI-H460 lung; HOP-92 NSCLC; A549/ATCC NSCLC; 786-0 renal; COLO 205 colon; DU-145 prostate; K-562 leukemia; MALME-3M melanoma; MDA-MB-231 breast; RXF 393 renal; SF-268 CNS; SF-295 CNS; SF-539 CNS; UACC-257 melanoma; M14 melanoma.
Holding throughout (assay): NCI-60 one-dose screen, 48 h (100 = growth as untreated, 0 = no growth, -100 = all killed)
The test system of another experiment is NCI-H522 lung. Conditions: 10 µM unless noted.

For five compounds, growth results are on record in PubChem BioAssay (NCI).

Where “and” joins values, the source holds several entries; their conditions need not be identical. Equal values may be shown once. Compounds without any hit were thinned out: in the full panel of roughly 83,000, 20% have a hit.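 Note: values are percent growth. 100 is the growth of untreated cells, values between 100 and 0 indicate rising inhibition; between -100 and 0 indicates cell death.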 Unmarked numbers belong to inactive results. Calls of active or inactive are those of the source. The calls were made as follows: active = growth percent below 10; inactive = the rest.

For `O=c1ccn(C2CC(O)C(COC(c3ccccc3)(c3ccccc3)c3ccccc3)O2)c(=O)[nH]1` (configuration not stated), the growth in the experiment with NCI-H23 lung (10 µM) was 101%; in the experiment with NCI-H23 lung (100 µM) it was 69.2%; in the experiment with NCI-H226 lung (10 µM), 91.7%; with NCI-H226 lung (100 µM) it was 36.2%; with NCI-H322M lung (10 µM), 87.5%; with NCI-H322M lung (100 µM), 68.8%. Moreover, the growth was 89.2% in the experiment with HOP-62 NSCLC (10 µM); 72% in the experiment on HOP-62 NSCLC (100 µM); 91.2% in the experiment with NCI-H460 lung (10 µM); 39.4% with NCI-H460 lung (100 µM); 87.8% with HOP-92 NSCLC (10 µM); 25.4% with HOP-92 NSCLC (100 µM). In addition, the growth with NCI-H522 lung is 53.6% [100 µM]; in the experiment with A549/ATCC NSCLC (10 µM), 74.8%; in the experiment on A549/ATCC NSCLC (100 µM), 44%; in the experiment with 786-0 renal (10 µM), 82%; in the experiment on 786-0 renal (100 µM) it was 65.5%; in the experiment with COLO 205 colon (10 µM), 114%. For the same compound, the growth was 59.4% with COLO 205 colon (100 µM); 107% in the experiment with DU-145 prostate (10 µM); 55.7% in the experiment with DU-145 prostate (100 µM); 79.1% with K-562 leukemia (10 µM); 26.5% in the experiment with K-562 leukemia (100 µM); 94.4% in the experiment with MALME-3M melanoma (10 µM). The growth was 70.7% in the experiment on MALME-3M melanoma (100 µM); 73.5% in the experiment with MDA-MB-231 breast (10 µM); 66.1% in the experiment on MDA-MB-231 breast (100 µM); 86.5% in the experiment with RXF 393 renal (10 µM); 36.6% with RXF 393 renal (100 µM); 83% in the experiment with SF-268 CNS (10 µM). Besides, the growth is 42.9% with SF-268 CNS (100 µM); 38.2% in the experiment with SF-295 CNS (100 µM); 97.2% in the experiment with SF-539 CNS (10 µM); 60.3% in the experiment with SF-539 CNS (100 µM); 55.2% in the experiment with UACC-257 melanoma (100 µM); 81.4% in the experiment on M14 melanoma (10 µM). Besides, the growth with M14 melanoma (100 µM) was 52.5%.
On to `NNc1ccc2ccccc2c1`, for which the growth with NCI-H23 lung (10 µM) is 87.9% and 94.4%; in the experiment on NCI-H226 lung (10 µM), 87.3% and 85.8%; in the experiment on NCI-H322M lung (10 µM), 83% and 97.3%; in the experiment on HOP-62 NSCLC (10 µM), 81.1% and 97.4%; in the experiment on NCI-H460 lung (10 µM), 105%; in the experiment on HOP-92 NSCLC (10 µM) it was 97% and 95.6%. For the same compound, the growth in the experiment with NCI-H522 lung was 79.5% and 98.6%; in the experiment on A549/ATCC NSCLC (10 µM), 102% and 106%; in the experiment on 786-0 renal (10 µM) it was 99.8% and 98.3%; in the experiment on COLO 205 colon (10 µM) it was 94% and 109%; in the experiment with DU-145 prostate (10 µM unless noted), 98.5% and 111%; in the experiment with K-562 leukemia (10 µM), 86% and 115%. Besides, the growth is 90.1% and 96.8% with MALME-3M melanoma (10 µM); 68.7% and 90.1% with MDA-MB-231 breast (10 µM); 122% and 98.9% in the experiment with RXF 393 renal (10 µM unless noted); 75.8% and 96.8% in the experiment on SF-268 CNS (10 µM); 95.8% and 102% in the experiment with SF-295 CNS (10 µM); 86% and 100% with SF-539 CNS (10 µM). For the same compound, the growth with UACC-257 melanoma (10 µM) is 107% and 105%; in the experiment on M14 melanoma (10 µM), 89.6% and 96.8%.
In the case of `CC(=O)OCC(OC(C)=O)C(OC(C)=O)C(OC(C)=O)C(OC(C)=O)C(/C=N/Nc1ccccc1)=N/Nc1ccccc1` (configuration not stated), the growth in the experiment on NCI-H23 lung (10 µM) was 79.9%; in the experiment with NCI-H226 lung (10 µM), 72.7%; in the experiment with NCI-H322M lung (10 µM), 65%; in the experiment on HOP-62 NSCLC (10 µM), 66.8%; in the experiment with NCI-H460 lung (10 µM), 65.2%; in the experiment with HOP-92 NSCLC (10 µM) it was 79.5%. Moreover, the growth is 40.6% in the experiment with NCI-H522 lung; 60.9% in the experiment with A549/ATCC NSCLC (10 µM); 63.6% in the experiment on 786-0 renal (10 µM); 97.1% in the experiment with COLO 205 colon (10 µM); 78.4% with DU-145 prostate (10 µM unless noted); 22.4% in the experiment on K-562 leukemia (10 µM). For the same compound, the growth with MALME-3M melanoma (10 µM) is 84.5%; in the experiment with MDA-MB-231 breast (10 µM), 58.8%; in the experiment on RXF 393 renal (10 µM unless noted), 77%; in the experiment with SF-268 CNS (10 µM) it was 71.5%; in the experiment on SF-295 CNS (10 µM), 46.6%; with SF-539 CNS (10 µM) it was 89.9%. In addition, the growth in the experiment on UACC-257 melanoma (10 µM) and in the experiment with M14 melanoma (10 µM) was 82.3% in each case.
Regarding `O=C(C(=Cc1ccccc1)C(=O)c1ccccc1)c1ccccc1`, the growth in the experiment with NCI-H23 lung (10 µM) is 66.7% and 95.2%; in the experiment on NCI-H226 lung (10 µM), 68.4% and 97.7%; with NCI-H322M lung (10 µM) it was 89.6% and 110%; with HOP-62 NSCLC (10 µM) it was 102%; in the experiment on NCI-H460 lung (10 µM), 33.3% and 96.3%; in the experiment with HOP-92 NSCLC (10 µM), 65.7% and 84.3%. Besides, the growth with NCI-H522 lung is 75.2% and 68.9%; in the experiment with A549/ATCC NSCLC (10 µM) it was 81.6% and 83.1%; with 786-0 renal (10 µM), 73.5% and 97.3%; in the experiment with COLO 205 colon (10 µM), 124%; in the experiment with DU-145 prostate (10 µM unless noted), 61.3% and 102%; with K-562 leukemia (10 µM) it was 35.5% and 93.8%. Further, the growth is 88.4% and 108% in the experiment on MALME-3M melanoma (10 µM); 70.5% and 74.8% with MDA-MB-231 breast (10 µM); 66.5% and 98.8% with RXF 393 renal (10 µM unless noted); 58.5% and 83.3% in the experiment on SF-268 CNS (10 µM); 65.4% and 97.7% in the experiment with SF-295 CNS (10 µM); 72.9% and 96.9% in the experiment with SF-539 CNS (10 µM). Besides, the growth was 73% and 83.7% in the experiment with UACC-257 melanoma (10 µM); 47.5% with M14 melanoma (10 µM).
Regarding `COc1ccc(CC(=O)c2ccc(O)cc2O)cc1`, the growth was 104% in the experiment on NCI-H23 lung (10 µM); 133% in the experiment with NCI-H226 lung (10 µM); 122% in the experiment with NCI-H322M lung (10 µM); 88.4% in the experiment on HOP-62 NSCLC (10 µM); 115% with NCI-H460 lung (10 µM); 94.4% in the experiment on HOP-92 NSCLC (10 µM). Besides, the growth in the experiment on NCI-H522 lung is 4.52% (active); with A549/ATCC NSCLC (10 µM) it was 109%; in the experiment on 786-0 renal (10 µM), 96.5%; with COLO 205 colon (10 µM), 207%; in the experiment on DU-145 prostate (10 µM unless noted) it was 138%; in the experiment on K-562 leukemia (10 µM) it was 98.7%. For the same compound, the growth in the experiment on MALME-3M melanoma (10 µM) is 128%; in the experiment on MDA-MB-231 breast (10 µM), 117%; in the experiment with RXF 393 renal (10 µM unless noted), 144%; with SF-268 CNS (10 µM), 132%; in the experiment on SF-295 CNS (10 µM), 113%; in the experiment with SF-539 CNS (10 µM), 99.3%. Moreover, the growth was 119% with UACC-257 melanoma (10 µM) and 103% with M14 melanoma (10 µM).
